Data on eight molecules can be found in ChEMBL document CHEMBL3988442, “University of Dundee, Small-Polar-MMV Screening Library” (2021).

Molecules are shown by their SMILES. For some of these results: Results with a measured potency or affinity are listed apart.

Parameters in all cases: scale not given: direction of the effect not stated beside the values
The target of test [1] is Protein translocase subunit SecA (Escherichia coli (strain K12)) (UniProt P10408). The experiment in a line: Assay to Identify E. coli SecA ATPase Inhibitors. In kind it is functional. As to conditions: 30 µM.
Chain of Protein translocase subunit SecA (Escherichia coli (strain K12)) (P10408 whole entry): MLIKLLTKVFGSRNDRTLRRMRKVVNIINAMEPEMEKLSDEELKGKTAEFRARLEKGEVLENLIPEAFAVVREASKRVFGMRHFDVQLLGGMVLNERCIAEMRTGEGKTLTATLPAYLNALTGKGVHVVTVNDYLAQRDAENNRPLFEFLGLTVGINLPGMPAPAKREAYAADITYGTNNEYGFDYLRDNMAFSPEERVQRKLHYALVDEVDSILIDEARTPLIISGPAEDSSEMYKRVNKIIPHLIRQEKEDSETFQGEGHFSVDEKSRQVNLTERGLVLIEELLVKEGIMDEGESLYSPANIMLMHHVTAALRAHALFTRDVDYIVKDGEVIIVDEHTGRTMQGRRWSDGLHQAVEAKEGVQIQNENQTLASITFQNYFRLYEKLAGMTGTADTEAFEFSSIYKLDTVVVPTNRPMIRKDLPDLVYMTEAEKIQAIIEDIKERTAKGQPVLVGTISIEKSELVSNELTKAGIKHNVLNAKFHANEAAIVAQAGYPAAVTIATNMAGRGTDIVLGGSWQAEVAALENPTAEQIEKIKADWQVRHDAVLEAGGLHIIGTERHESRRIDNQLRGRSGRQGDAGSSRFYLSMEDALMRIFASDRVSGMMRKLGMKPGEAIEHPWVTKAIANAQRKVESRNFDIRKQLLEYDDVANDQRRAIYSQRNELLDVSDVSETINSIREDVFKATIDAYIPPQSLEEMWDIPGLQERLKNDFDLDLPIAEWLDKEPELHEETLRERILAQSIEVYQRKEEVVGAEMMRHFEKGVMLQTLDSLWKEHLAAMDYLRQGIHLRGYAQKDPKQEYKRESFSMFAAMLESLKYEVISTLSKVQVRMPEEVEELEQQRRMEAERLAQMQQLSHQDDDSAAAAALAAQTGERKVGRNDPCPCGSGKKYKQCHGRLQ
Test [2] concerns the target T1, Ubiquitin-activating enzyme e1, putative (Leishmania donovani (strain BPK282A1)) (UniProt E9BSI1).
T1 sequence (whole entry): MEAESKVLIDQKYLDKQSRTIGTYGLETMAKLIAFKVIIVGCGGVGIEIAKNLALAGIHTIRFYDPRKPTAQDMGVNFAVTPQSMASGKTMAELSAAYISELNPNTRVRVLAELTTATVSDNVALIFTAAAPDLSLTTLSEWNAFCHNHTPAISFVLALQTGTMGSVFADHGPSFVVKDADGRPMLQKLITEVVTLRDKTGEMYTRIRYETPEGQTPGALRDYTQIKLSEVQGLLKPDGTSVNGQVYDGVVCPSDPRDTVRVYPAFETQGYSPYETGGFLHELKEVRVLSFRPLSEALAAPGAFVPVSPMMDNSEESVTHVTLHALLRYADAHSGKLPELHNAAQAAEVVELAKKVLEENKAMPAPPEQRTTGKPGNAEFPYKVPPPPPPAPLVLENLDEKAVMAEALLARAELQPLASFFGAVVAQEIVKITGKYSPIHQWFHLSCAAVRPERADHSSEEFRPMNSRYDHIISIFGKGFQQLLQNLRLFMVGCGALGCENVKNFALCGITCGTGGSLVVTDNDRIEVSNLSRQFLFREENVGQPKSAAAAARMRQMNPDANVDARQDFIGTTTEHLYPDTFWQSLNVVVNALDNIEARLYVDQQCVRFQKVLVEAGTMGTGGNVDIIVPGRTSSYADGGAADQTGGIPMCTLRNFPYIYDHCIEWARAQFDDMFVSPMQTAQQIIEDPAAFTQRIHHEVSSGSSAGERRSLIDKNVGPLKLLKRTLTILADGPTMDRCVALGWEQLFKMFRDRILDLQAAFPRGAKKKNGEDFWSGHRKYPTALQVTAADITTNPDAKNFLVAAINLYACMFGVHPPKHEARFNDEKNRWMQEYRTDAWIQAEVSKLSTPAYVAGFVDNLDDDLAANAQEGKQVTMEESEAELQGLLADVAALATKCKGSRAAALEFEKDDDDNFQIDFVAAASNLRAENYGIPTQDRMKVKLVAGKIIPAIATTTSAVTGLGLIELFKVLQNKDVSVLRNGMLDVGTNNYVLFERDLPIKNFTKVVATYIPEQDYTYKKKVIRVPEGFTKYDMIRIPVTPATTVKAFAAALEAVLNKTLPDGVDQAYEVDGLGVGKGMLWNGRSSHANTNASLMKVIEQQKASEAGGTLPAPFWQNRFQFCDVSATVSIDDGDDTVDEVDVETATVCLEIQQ
The test can be described thus: Leishmania donovani Ubiquitin Activating Enzyme (LdE1). In kind it is functional. Particulars: 30 µM.

Test [3] has as its target AMP-activated protein kinase, AMPK (Homo sapiens) (UniProt P54646+O43741+P54619+Q9UGJ0+Q9Y478+Q13131+Q9UGI9). The experiment in a line: AMP-dependent Kinase enzyme assay. An in vitro enzyme assay that detects ADP turnover that is directly proportional to AMPK activity. This uses naive AMPK that is activated during the assay with MK-8722. In kind it is functional. Particulars: 30 µM.

The target of test [4] is Sialic acid-binding Ig-like lectin 9 (Homo sapiens) (UniProt Q9Y336). The experiment in a line: Hs-Siglec9 ALPHAscreen SOP 20170721. Particulars: 10 µM.
Chain of Sialic acid-binding Ig-like lectin 9 (Homo sapiens) (Q9Y336 whole entry): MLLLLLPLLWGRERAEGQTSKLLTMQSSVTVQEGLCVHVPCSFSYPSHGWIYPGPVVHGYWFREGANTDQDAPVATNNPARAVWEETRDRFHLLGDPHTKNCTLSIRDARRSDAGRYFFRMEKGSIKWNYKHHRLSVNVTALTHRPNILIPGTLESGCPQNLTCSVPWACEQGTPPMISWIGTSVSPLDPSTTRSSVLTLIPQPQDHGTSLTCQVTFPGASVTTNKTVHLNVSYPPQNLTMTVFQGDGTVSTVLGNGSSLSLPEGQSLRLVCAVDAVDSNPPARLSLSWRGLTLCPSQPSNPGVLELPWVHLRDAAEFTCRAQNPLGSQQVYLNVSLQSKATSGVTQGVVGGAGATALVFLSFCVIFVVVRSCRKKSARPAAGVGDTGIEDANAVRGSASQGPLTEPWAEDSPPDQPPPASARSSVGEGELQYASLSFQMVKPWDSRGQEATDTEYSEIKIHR
The test system of test [5] is Trypanosoma cruzi. The test can be described thus: Trypanosoma cruzi phosphomannomutase and mannose-1-phosphate guanylyltransferase assay. Format: functional. As to conditions: 10 µM.
In test [6] the target is T2, Arginase-2, mitochondrial (Homo sapiens) (UniProt P78540).
T2 sequence (whole entry): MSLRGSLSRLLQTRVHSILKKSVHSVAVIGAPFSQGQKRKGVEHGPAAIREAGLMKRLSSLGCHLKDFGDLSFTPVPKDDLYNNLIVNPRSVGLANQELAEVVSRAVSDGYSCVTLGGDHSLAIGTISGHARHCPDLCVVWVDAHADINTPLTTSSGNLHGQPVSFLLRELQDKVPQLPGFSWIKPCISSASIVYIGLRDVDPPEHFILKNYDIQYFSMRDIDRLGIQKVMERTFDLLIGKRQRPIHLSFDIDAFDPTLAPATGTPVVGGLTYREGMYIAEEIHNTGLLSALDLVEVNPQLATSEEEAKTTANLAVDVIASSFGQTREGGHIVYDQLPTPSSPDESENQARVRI
The experiment in a line: in vitro enzyme assay to detect the production of urea directly proportional to the activity of Arginase II. Further: in the data most compounds retested in dose-response had high values. In kind it is functional. Particulars: 33.3 µM.

The target in test [7] is T3, Proteasome subunit beta (Trypanosoma cruzi) (UniProt O96673).
T3 sequence (whole entry): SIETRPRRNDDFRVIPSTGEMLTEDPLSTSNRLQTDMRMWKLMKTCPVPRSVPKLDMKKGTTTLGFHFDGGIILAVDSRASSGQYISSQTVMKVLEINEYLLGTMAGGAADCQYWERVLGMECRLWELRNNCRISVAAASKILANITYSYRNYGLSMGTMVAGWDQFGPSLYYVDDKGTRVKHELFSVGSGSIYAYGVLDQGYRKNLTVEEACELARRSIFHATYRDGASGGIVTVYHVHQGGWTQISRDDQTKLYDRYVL
The test can be described thus: Trypanosoma cruzi proteasome chymotrypsin-like activity (TcProtChymo) assay. Further: in the data most compounds retested in dose-response had high values. In kind it is functional. As to conditions: 9.37 µM.

The species named for test [8] is Homo sapiens. The test can be described thus: To identify inhibition of the IFN signalling (Jak-Stat) pathway via expression of an eGFP reporter gene under the control of an IFN-stimulated response element (ISRE) containing MxA promoter. In kind it is functional. Particulars: 30 µM. In general terms: Reporter assays use an easily measured gene product as a stand-in for the process of interest.

The target of test [9] is T4, Tyrosyl-tRNA synthetase, putative (Trypanosoma cruzi (strain CL Brener)) (UniProt Q4DSP6).
T4 sequence (whole entry): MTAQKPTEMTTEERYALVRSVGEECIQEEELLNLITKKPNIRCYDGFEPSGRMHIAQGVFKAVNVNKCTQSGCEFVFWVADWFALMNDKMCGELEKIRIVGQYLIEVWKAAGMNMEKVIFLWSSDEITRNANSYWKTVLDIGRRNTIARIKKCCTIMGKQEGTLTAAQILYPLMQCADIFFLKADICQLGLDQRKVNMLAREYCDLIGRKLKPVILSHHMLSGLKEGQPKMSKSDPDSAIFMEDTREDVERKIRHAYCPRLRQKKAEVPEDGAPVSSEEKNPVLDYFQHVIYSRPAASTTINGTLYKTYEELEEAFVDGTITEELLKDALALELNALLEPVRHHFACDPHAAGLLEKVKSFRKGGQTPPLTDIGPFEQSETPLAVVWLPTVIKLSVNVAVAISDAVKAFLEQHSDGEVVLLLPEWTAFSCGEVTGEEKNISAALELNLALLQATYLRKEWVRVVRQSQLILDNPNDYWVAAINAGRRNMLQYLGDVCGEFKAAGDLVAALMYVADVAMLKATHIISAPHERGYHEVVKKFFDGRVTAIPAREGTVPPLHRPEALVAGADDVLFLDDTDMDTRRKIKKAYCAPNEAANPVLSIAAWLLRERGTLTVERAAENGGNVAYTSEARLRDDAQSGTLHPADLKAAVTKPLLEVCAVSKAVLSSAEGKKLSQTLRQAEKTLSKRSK
The test can be described thus: Trypanosoma cruzi tyrosyl tRNA synthetase (TcYRS) _High Tyrosine SOP. Further: in the data most compounds retested in dose-response had high values. In kind it is functional. As to conditions: 30 µM.

Test [10] concerns the target T4, Tyrosyl-tRNA synthetase, putative (Trypanosoma cruzi (strain CL Brener)). The experiment in a line: Trypanosoma cruzi tyrosyl tRNA synthetase (TcYRS) SOP. Particulars: 30 µM. In kind it is functional.
For test [11], the target named is Chromo domain-containing protein 1 (Saccharomyces cerevisiae (strain ATCC 204508 / S288c) (Baker's yeast)) (UniProt P32657). The test can be described thus: ScCHD-1 Enzyme Inhibition Assay. Further: in the data most compounds retested in dose-response had high values. Format: functional. As to conditions: 30 µM.
Chain of Chromo domain-containing protein 1 (Saccharomyces cerevisiae (strain ATCC 204508 / S288c) (Baker's yeast)) (P32657 whole entry, the tested form may be a part): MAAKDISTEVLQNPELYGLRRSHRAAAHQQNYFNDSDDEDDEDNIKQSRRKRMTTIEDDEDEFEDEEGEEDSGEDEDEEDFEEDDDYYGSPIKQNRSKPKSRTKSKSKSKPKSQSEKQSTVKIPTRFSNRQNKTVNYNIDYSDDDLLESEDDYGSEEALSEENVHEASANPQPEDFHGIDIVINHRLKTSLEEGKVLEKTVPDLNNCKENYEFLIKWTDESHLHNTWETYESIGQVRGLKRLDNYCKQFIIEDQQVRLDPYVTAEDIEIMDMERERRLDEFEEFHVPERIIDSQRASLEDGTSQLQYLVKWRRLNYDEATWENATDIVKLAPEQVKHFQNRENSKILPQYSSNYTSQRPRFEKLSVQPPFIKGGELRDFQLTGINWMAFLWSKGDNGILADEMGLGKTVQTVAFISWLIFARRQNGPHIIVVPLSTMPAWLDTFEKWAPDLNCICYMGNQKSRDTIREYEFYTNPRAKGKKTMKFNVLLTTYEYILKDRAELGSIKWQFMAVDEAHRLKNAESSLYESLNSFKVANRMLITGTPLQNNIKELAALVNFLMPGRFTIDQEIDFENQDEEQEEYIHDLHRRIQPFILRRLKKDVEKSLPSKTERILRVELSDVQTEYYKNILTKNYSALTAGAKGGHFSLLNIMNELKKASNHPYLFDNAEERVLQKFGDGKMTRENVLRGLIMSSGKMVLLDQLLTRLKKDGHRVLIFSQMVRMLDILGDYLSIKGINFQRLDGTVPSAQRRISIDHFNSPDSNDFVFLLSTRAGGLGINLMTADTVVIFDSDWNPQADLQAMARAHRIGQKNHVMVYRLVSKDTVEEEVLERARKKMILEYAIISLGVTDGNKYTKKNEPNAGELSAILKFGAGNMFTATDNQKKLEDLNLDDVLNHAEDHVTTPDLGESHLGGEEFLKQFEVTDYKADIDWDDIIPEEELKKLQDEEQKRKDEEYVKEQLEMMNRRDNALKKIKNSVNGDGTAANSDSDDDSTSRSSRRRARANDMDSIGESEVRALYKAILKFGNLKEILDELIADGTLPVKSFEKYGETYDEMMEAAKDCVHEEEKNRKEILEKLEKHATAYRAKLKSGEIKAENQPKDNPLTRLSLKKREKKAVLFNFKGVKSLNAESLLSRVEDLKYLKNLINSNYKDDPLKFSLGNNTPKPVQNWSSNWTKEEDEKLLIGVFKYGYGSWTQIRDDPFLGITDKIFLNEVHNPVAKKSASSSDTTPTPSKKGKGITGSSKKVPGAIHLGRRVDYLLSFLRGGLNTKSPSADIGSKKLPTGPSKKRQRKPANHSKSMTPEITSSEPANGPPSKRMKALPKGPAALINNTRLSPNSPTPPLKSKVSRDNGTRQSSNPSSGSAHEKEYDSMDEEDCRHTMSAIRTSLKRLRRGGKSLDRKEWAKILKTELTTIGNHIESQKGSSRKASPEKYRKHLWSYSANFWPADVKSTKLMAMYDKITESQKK

As for `CNS(=O)(=O)c1ccc(C(=O)NC2CCOc3ccccc32)o1` (stereo not drawn), the Percent Effect in [1] is -5.29%; in test [2] it was 18.4%; in test [3] it was 0.291%; in test [4], 1.37%; in [5], 0.682%; in test [6], -3.55%. For the same molecule, the Percent Effect was 11.8% in [7]; 17.5% in [8]; 2.13% in test [9]; 18.2% in test [10]; -7.69% in [11].
As to `CCOc1ccc(C2CC(=O)Nc3c2c(=O)nc2sccn32)cc1` (stereo not drawn), the Percent Effect in test [1] was -6.79%; in [2] it was 17.3%; in [3], -2.62%; in test [4], 8.5%; in test [5], 1.97%; in [6], -6.51%. Further, the Percent Effect is 9.06% in test [7]; 7.35% in [8]; 4.23% in test [9]; 7.69% in test [10]; -13.3% in [11].
Consider `O=C(C1CC(=O)N(C2CCCC2)C1)N1CCN(CCn2cccc2)CC1` (stereo not drawn), for which the Percent Effect in [1] was -3.53%; in [2] it was 13.3%; in test [3], -5.45%; in test [4], 19.8%; in test [5], 2.82%; in test [6] it was 13.5%. Also, the Percent Effect in [7] is 16.9%; in test [8], 23%; in test [9] it was 3.83%; in test [10], 13.6%; in test [11], -7.64%.
In the case of `O=C(NCc1ccco1)c1nn(C2CCS(=O)(=O)C2)c2c1CCCC2` (stereo not drawn), the Percent Effect in test [1] is -5.41%; in test [2], 21.1%; in test [3], 7.28%; in test [4] it was 5.73%; in test [5], 3.02%; in test [6], -3.55%. The Percent Effect in test [7] is 13.1%; in [8], 4.09%; in test [9], 0%; in [10] it was 5.2%; in test [11], -0.898%.
Take `O=C(NCCCn1cccn1)C1(c2ccc(Br)cc2)CC1`: the Percent Effect in [1] is 0.127%; in [2], 8.22%; in [3], 12.9%; in test [4], -1.49%; in [5] it was -3.13%; in test [6], 2.73%. Further, the Percent Effect in [7] is 10.1%; in test [8], 8.94%; in [9], 4.3%; in [10], 10%; in test [11], -4.29%.
Take `O=C(Cc1cccc(F)c1)NCCNCc1ccc2c(c1)CCO2`: the Percent Effect was -4.03% in test [1]; 13% in [2]; -6% in test [3]; 17.2% in test [4]; 3.93% in test [5]; -1.42% in test [6]. In addition, the Percent Effect is -1.52% in test [7]; -5.5% in test [8]; 8.74% in [9]; 19.5% in [10]; -5.42% in test [11].
As for `CNS(=O)(=O)c1ccc(C(=O)N2CCCC2c2cnn(C)c2)o1` (stereo not drawn), the Percent Effect in test [1] is -2.43%; in [2], 7.89%; in test [3], -0.508%; in test [4], -1.15%; in [5] it was 8.12%; in [6], 0.719%. The Percent Effect in [7] was -0.761%; in test [8], 1.2%; in test [9], 1.48%; in test [10] it was 6.17%; in test [11], -6.23%.
As to `Cc1nn(C)c(C)c1C1CCCN1CC(=O)Nc1ccncc1` (stereo not drawn), the Percent Effect in test [1] is -3.89%; in test [2], -2.7%; in test [3] it was -12%; in test [4], -1.63%; in test [5] it was -3.49%; in test [6], 4.41%. Moreover, the Percent Effect in test [7] was -2.88%; in [8], 7.51%; in test [9], -0.493%; in test [10] it was -11.1%; in test [11] it was 4.66%.
